PubChem BioAssay (NCI)
This is part of a sample that, as a whole, favours compounds with a hit. Of some 83,000 tested, about 20% had one in any assay.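 96-well plates, one dose, 48 hours. Percent growth reported; active if below 10.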 Active and inactive are the calls of the source.

These compounds were tested on HOP-62 NSCLC (assay: NCI-60 one-dose screen, 48 h (100 = growth as untreated, 0 = no growth, -100 = all killed)). Conditions: 10 µM unless noted.
Procedure: Growth inhibition of the HOP-62 human Non-Small Cell Lung tumor cell line is measured as a screen for anti-cancer activity. Cells are grown in 96 well plates and exposed to the test compound for 48 hours. Compounds are tested at a single concentration, which is 10^-5 M for most compounds. The reported endpoint is percent growth (GI% or GIPRCNT), where numbers from 0 - 100% represent growth inhibition, and numbers from -100% - 0 represent cell death. For example, a value of 40 represents 60% growth inhibition. A value of 0 means no net growth occurred over the course of the experiment. A value of -40 indicates 40% of cells at the beginning of the experiment died by the end of the experiment. A value of -100 means all cells are dead at the end of the experiment.
NCI-60 Human Tumor Cell Lines Screen was performed using the standard one-dose NCI protocol, which is described in more detail at https://dtp.cancer.gov/discovery_development/nci-60/default.htm.
Compounds with GIPRCNT values below 10 were considered active. Activity score was based on GIPRCNT using the following formula: […]
Score is 0 for GIPRCNT values of 100 or above, 50 for GIPRCNT values of 0, and 100 for GIPRCNT values of -100.

Structure (SMILES) | growth
O=C(NNc1nc2cc(F)ccc2n2c(CN3CC4(COC4)C3)ccc12)c1cnccn1 | 23% (inactive)
COC(=O)C(C)NS(=O)(=O)/N=C1\NC(=O)NC1=C(Cl)Cl (stereo not given) | 111% (inactive)
Cc1ccc(-c2nc(C(Cl)Cl)nc3cc(-c4ccccc4)nn23)cc1 | -16.7% (active)
COc1ccc(-n2c(SCC(=O)Nc3ccc(-c4nc5ccccc5[nH]4)cc3)nc3ccccc3c2=O)cc1 | 89.4% (inactive)
Cn1c(SCC(=O)Nc2ccc(-c3nc4ccc([N+](=O)[O-])cc4[nH]3)cc2)nc2ccccc2c1=O | 94.9% (inactive)
CCOC(=O)c1c(Nc2ccccc2)nn2c(N)c(C#N)c(-c3ccc(OC)cc3)nc12 | 61.3% (inactive)
CC(=O)Oc1ccccc1C(=O)Nc1cc(C(C)C)ccc1C | 19.6% (inactive)
COc1ccc(-c2nn3c(-c4ccccc4F)nnc3s2)cc1 | 67.5% (inactive)
COc1cc(OC)c(C2C(Cl)C(=O)N2Nc2ncnc3ccccc23)cc1OC (stereo not given) | 100% (inactive)
N=C1CC(=O)NN1C(=O)CSc1nc2sc3c(c2c(=O)n1-c1ccc(Cl)cc1)CCCC3 | 90.3% (inactive)
CC(=O)Oc1ccccc1C(=O)Nc1ccc(C(=O)/C=C/c2ccncc2)cc1 | 91.4% (inactive)
NS(=O)(=O)c1cccc(Nc2nc(SCC(=O)c3ccc(Br)cc3)nc3ccccc23)c1 | 59.5% (inactive)
Cc1ccc2c(n1)C(=O)C(Cl)=C(Nc1cccc(C(C)C)c1)C2=O | 89.1% (inactive)
CS(=O)(=O)c1ccc(-c2nc3ccccn3c2/C=N/Nc2nc(-c3ccc(Br)cc3)cs2)cc1 | 121% (inactive)
N#Cc1nc(-c2ccccc2)oc1N1CC[C@@H](CO)C1 | 102% (inactive)
CCCCN1C(=O)/C(=c2\sc3n(c2=O)C2C(NN=3)N(CC)C(=O)N2CC)c2cc(Cl)ccc21 (stereo not given) | 83.1% (inactive)
O=C(c1ccc(O)cc1)C1[C@H](c2ccc(Cl)cc2)[C@@H](c2ccccc2)NC12C(=O)Nc1ccc(Cl)cc12 (stereo not given in full) | 64.6% (inactive)
CN(C)c1ccc(/C=C2\Cc3c(F)ccc(Br)c3C2=O)cc1 | 91.5% (inactive)
O=C(CCN1C(=O)/C(=C/c2ccccc2F)SC1=S)N1CCOCC1 | 117% (inactive)
COc1ccc(-c2nc3ccc(-c4nnc(SCC(=O)Nc5ccc(C(=O)/C=C/c6ccccc6)cc5)o4)cc3[nH]2)cc1OC | 101% (inactive)

Structure (SMILES) | growth
O=C(CCCN1C(=O)/C(=C/c2ccccc2F)SC1=S)N1CCOCC1 | 119% (inactive)
COc1ccc(CNS(=O)(=O)/N=C2\NC(=O)NC2=C(Cl)Cl)cc1 | 46.9% (inactive)
COc1ccc(C(=O)/C=C/c2ccc(OCc3ccc(Cl)cc3)c(OC)c2)cc1OC | 103% (inactive)
C#Cc1nc(C2=C(C)/C(=N/OCc3ccccc3)CC2)cs1 | 55.6% (inactive)
Oc1c(Cl)cc(Cl)c2ccc(CN3CCCCC3)nc12 | 48.1% (inactive)
COc1cccc(N2CCN(c3ncnc4c3[nH]c3ccc(F)cc34)C[C@@H]2C)c1 | -54.2% (active)
CCOC(=O)c1sc(NCC(=O)Nc2cccc([N+](=O)[O-])c2)c(C(=O)OCC)c1C | -12.9% (active)
N[C@@H](Cc1cn(-c2c3ccccc3nc3ccccc23)nn1)C(=O)O | 96.6% (inactive)
COc1cc(/C=C/C(=O)c2cc(OC)c(OC)c(OC)c2)ccc1OCc1ccccc1 | 40.8% (inactive)
N#Cc1c(-c2ccc(Cl)cc2)nc2c(-c3ccccc3)c(Nc3ccccc3)nn2c1N | 57.5% (inactive)
Cc1nc(-c2cc3ccccc3oc2=O)ccc1C(=O)/C=C/c1ccc(Cl)c(Cl)c1 | 107% (inactive)
COc1cc2nc(-c3ccc(C)cc3)cc(OCCCNCC3CCCO3)c2cc1OC (stereo not given) | 75.2% (inactive)
CN(C)CCCOc1c2ccccc2nc2c1oc1ccc(Cl)cc12 | 14.2% (inactive)
COc1ccc(-c2cc(C(=O)N=Nc3c(O)[nH]c4ccccc34)c3ccccc3n2)cc1OC | 93.2% (inactive)
O=[N+]([O-])c1ccc(O)c2ncccc12 | 19.1% (inactive)
O=C(N/N=C/c1ccc(Cl)s1)c1[nH]c2ccc(Br)cc2c1-c1ccccc1 | 30.2% (inactive)
CN1C(=O)N(c2ccccc2)C2N=C(N/N=C/c3ccccc3)SC21 (stereo not given) | 39% (inactive)
CCOC(=O)c1c(NC(=O)c2cccc(C(F)(F)F)c2)sc2cc(O)ccc12 | 99.3% (inactive)
C=CCn1c(SCC(=O)c2ccc(Br)cc2)nnc1-c1c[nH]c2ccccc12 | 103% (inactive)
Cc1cc(C(NC(=O)CCCCCNc2cccc3c2C(=O)N(C2CCC(=O)NC2=O)C3=O)c2cccnc2)c(O)c2ncccc12 (stereo not given) | 10.2% (inactive)
